TRb-SRC2 inh: inhibitors of human thyroid hormone receptor beta-SRC2 interaction. TRbeta-SRC2 peptide binding, fluorescence polarization; receptor liganded with 1 µM T3. Potency, µM (top dose mostly 106 µM), for inactives: top-dose activity change, negative = inhibition, actives largely listed as inhibitors. 0.065% of 280,000 active. AID 1469;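 note: plate controls were bound peptide for no effect and peptide without receptor for full effect; nearly all actives have a fitted effect of over 50% in size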
Target sequence (P10828 whole entry, looked up): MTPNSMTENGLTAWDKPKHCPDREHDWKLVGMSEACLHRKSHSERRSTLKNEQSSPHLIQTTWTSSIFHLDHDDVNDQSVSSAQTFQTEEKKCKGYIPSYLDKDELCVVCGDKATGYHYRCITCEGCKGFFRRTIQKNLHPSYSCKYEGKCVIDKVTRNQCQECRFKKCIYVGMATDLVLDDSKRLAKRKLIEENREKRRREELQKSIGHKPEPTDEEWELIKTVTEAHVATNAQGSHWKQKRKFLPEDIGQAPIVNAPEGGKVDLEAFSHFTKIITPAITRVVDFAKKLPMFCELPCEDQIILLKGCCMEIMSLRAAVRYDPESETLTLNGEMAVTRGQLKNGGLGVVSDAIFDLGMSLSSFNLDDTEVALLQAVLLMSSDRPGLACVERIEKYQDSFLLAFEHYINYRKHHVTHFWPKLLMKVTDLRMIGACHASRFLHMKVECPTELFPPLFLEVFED
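Compounds were added to 0.6 uM TRb ligand-binding domain and 20 nM Texas Red-labeled SRC2 peptide in Tris buffer containing 1 uM T3, incubated 5 hr at ambient temperature, then read by fluorescence polarization.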
Tau FP inhib: blocks human tau fibril formation measured by polarization; K18 P301L tau heparin fibrillization, Alexa594 FP, 6 h; 0.39% of 280,000 active; P10636; Potency, µM (doses to about 57.7 µM), for the others: at the highest dose activity, negative = inhibition, usual class: inhibitors; note: nearly all actives have a fitted effect of over 55% in size
Target sequence (P10636 561-689 P618L limits assumed): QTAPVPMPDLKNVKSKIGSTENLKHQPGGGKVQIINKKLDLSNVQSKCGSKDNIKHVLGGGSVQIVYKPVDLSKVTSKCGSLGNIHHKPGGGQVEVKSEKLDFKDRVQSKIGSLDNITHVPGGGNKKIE
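Read-out: fluorescence polarization of Alexa 594-labeled tau (0.24 uM), 555 nm excitation, 632 nm emission. Mixtures held 15 uM unlabeled K18 P301L, compound and 20 uM heparin, pH 7 acetate buffer, incubated 6 hr at 37 C.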
TexasRed fluor: alters Texas Red total fluorescence, flagging assay interference. AID 1479. TRb/SRC2 Texas Red total fluorescence interference. Potency, µM (doses to about 106 µM), for the others: at the highest dose fluorescence change, negative = quenching. 0.29% of 280,000 active; active = well fitted curve in either direction with a large enough effect; inconclusive = small, poorly fitted or top-dose-only effect
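Flags fluorescent or light-absorbing compounds by total fluorescence, S + 2P, at 555 nm excitation and 632 nm emission. Mixture: 20 nM Texas Red SRC2 peptide, 0.6 uM human TRb LBD, 1 uM T3, 5% DMSO; compound exposure 5 h at ambient temperature.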
Tau fibril ThT: blocks human tau fibril formation measured by thioflavin T; P10636; Potency, µM (top dose mostly 57.4 µM), without a hit: at the top dose activity, negative = inhibition, hits mostly inhibitors; recombinant tau K18 P301L, heparin-induced fibrillization, ThT fluorescence; AID 1460; 2.1% of 270,000 active; note: nearly all actives have a fitted effect of over 55% in size
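Aggregation was driven by heparin (20 uM final) acting on recombinant tau […] bearing P301L in 100 mM sodium acetate pH 7; fibrils were detected with Thioflavin T.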
Tau fluor counter: counter-screen for tau fibril formation inhibitors. Potency, µM (titrated, usually from 57.7 µM), inactives show at the top dose activity change, negative = decrease. 0.93% of 280,000 active. tau K18 P301L Alexa594 fluorescence, heparin fibrillization; note: nearly all actives have a fitted effect of over 55% in size
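Human tau K18 P301L (15 uM unlabeled, 0.24 uM Alexa 594-labeled) in 100 mM sodium acetate pH 7 with 20 uM heparin, 6 hr at 37 C. ThT 30 uM added, 1 hr ambient; Alexa 594 FP and total fluorescence read at 555/632 nm.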
An asterisk follows results filed as active; ? = inconclusive; . = not tested or not shown; [ ] = dose if it differs, or a comment. Sampled rows, rich in hits. Any-hit rate of the full collection: about 3.1%. Unless noted, calls come from the whole dose curve; as a rule, active = well fitted curve in the direction sought with a large enough effect; inconclusive = small, poorly fitted or top-dose-only effect, or another doubt; inactive = no such curve, though single readings can be large; an effect the other way counts as inactive or inconclusive. Unless noted, % is set by controls: 0 for no effect and ±100 for the full control effect; potency is the fitted concentration of half-maximal effect.

SMILES	TRb-SRC2 inh	Tau FP inhib	TexasRed fluor	Tau fibril ThT	Tau fluor counter
CC(=O)c1ccc(NC(=O)Cn2c(-n3nc(C)cc3C)nc(C)cc2=O)cc1	-6%	-8%	-1%	?	-6%
COc1ccc(N2CCN(c3csc4ccc(Cl)cc4c3=O)CC2)cc1	10%	4%	0%	6.3µM*	-22%
CCC1CN(C(=O)N2CCC(C(=O)NCCCc3ccccc3)CC2)c2ccccc2O1 (configuration not stated)	0%	13%	-1%	-19%	8.9µM*[quencher]
COC(=O)c1c(-c2cccs2)csc1NC(=O)COc1c(C)ccc(C)c1C	-2%	?	-4%	20µM*	-19%
Cc1ccc2occ(CC(=O)N(Cc3ccc(Cl)cc3)Cc3ccco3)c2c1	?	-13%	0.35µM*[quencher]	?	-24%
CC(=O)c1cccc2c(O)c(C3=Nc4ccccc4C3=O)[nH]c12	6%	?	0%	3.5µM*	?
NC(=S)n1[nH]c(-c2ccc([N+](=O)[O-])cc2)c(N=Nc2ccccc2[N+](=O)[O-])c1=O	-5%	-1%	-2%	?	-26%
COc1ccc(OC/C(O)=C(\C#N)c2nc3ccccc3[nH]2)cc1	-14%	-3%	1%	-19%	-9%
CC(C)OCCCN1C(=O)c2[nH]nc(-c3ccccc3O)c2C1c1cccc(OCc2ccccc2)c1 (configuration not stated)	-5%	?	6%	5%	-26%
Cc1ccccc1OCC(=O)N/N=C/c1cccc(Oc2ccc([N+](=O)[O-])cc2[N+](=O)[O-])c1	-11%	-6%	2%	?	6.3µM*[quencher]
Cc1nc2ccccc2c(=O)n1/N=C/c1ccc([N+](=O)[O-])o1	-6%	?	-4%	28µM*	?
Cc1cc(C(=O)O)ccc1-n1c(C)cc(C=C2C(=O)c3ccccc3C2=O)c1C	8%	-8%	-8%	14µM*	-18%
O=[N+]([O-])c1cccc(-c2csc(Nc3ccccc3)n2)c1	-3%	13%	-2%	?	25µM*[quencher]
COc1ccc(OC)c(NC(=O)c2c(NCc3ccc(C)o3)sc3c2CCCCC3)c1	0%	?	-2%	25µM*	?
N#CC1=C2SCN(Cc3ccco3)CN2C(=O)CC1c1cccc2ccccc12 (configuration not stated)	-3%	?	2%	18µM*	-18%
Cc1ccc(S(=O)(=O)ON2C(=O)c3ccccc3C2=O)c(C)c1	5%	?	-4%	18µM*	-21%
CCCCN(CCCC)C(=O)c1cc(Cl)ccc1[N+](=O)[O-]	5%	-1%	-4%	-4%	-19%
N#C/C(=C\c1c[nH]c2ccccc12)C(=O)c1ccc(O)c(O)c1	7%	4%	-15%	10µM*	16µM*[quencher]
COc1cc([C@@H]2c3cc4c(cc3[C@@H](O[C@@H]3O[C@H]5CO[C@@H](C)O[C@@H]5[C@@H](O)[C@H]3O)[C@@H]3COC(=O)[C@@H]23)OCO4)cc(OC)c1O	-4%	2%	-1%	4%	6%
COc1cccc(OCc2cc(/C=N/Nc3ccc(C(=O)O)cc3)ccc2OC)c1	5%	4%	-6%	?	11µM*[quencher]
COC/C=C/C1=CC2=CC(=O)C(C)(OC(=O)c3cnc4ccccc4n3)C(=O)C2=CN1CCCCO (configuration not stated)	-3%[11.2 µM]	?	?	13µM*	-17%[11.6 µM]
CC/C=C\C/C=C\C/C=C\C/C=C\C/C=C\CCCCCC(=O)O	-4%	2%	-5%	-3%	-1%
CN(N=Nc1cccc([N+](=O)[O-])c1)c1cccc([N+](=O)[O-])c1	1%	-3%	-2%	-13%	?
COC(=O)C1=C(C(=O)OC)[C@@H]2N(C)c3ccccc3[C@@]23C[C@@H](C(=O)OC)N(S(=O)(=O)c2ccc(C#N)cc2)C3=N1	5%[11.2 µM]	4%[11.6 µM]	-3%[11.2 µM]	1%[11.5 µM]	2%[11.6 µM]
Cc1ccc(C(=O)N/N=C/c2ccc(-c3cccc(Cl)c3)o2)cn1	5%	1%	0%	-14%	?
SMILES	TRb-SRC2 inh	Tau FP inhib	TexasRed fluor	Tau fibril ThT	Tau fluor counter
CCCc1cc(=O)c2c(O)ccc(OC)c2o1	-6%	1%	1%	-4%	-13%
CCN1/C(=C2\OC(=S)N(C)C2=O)C=Cc2ccccc21	?	-1%	2%	?	-13%
NS(=O)(=O)c1ccc(NC(=O)COC(=O)c2cn(-c3ccccc3)nc2-c2ccc(F)cc2)cc1	-6%	13µM*	1%	0%	?
O=C1/C(=C/c2ccco2)SC(=S)N1CC1CCCO1 (configuration not stated)	-7%	?	2%	20µM*	?
COc1ccc(Nc2cc(C)c3c(O)cccc3n2)cc1	4%	?	-1%	.	?
COc1cc(C2Nc3ccccc3-c3cc(C)nn32)ccc1O (configuration not stated)	8%	6%	2%	-11%	-20%
Cn1cc(/C=C2\SC(=S)N(NC(=O)c3ccccc3Cl)C2=O)c2ccccc21	-11%	-19%	2%	1.1µM*	-23%
Cc1cc(C)c2oc(-c3ccc(Cl)c(NC(=O)c4cccs4)c3)nc2c1	1%	-10%	?	?	-17%
C(=N\Nc1nc(N2CCCCC2)nc(N2CCCCC2)n1)/c1c[nH]c2ccccc12	3%	5%	1%	?	?
O=C(NCc1ccc(-c2nc3ccccc3s2)cc1)c1ccco1	-10%	?	0.0006µM*[quencher]	-3%	0%
CS(=O)(=O)Nc1cccc(-c2nc(Nc3ccc(F)cc3)c3ccccc3n2)c1	29%	?	1%	13%	?
Cc1ccc2nc(-c3ccc(N)cc3)sc2c1	0%	8%	-5%	5.6µM*	?
CCCCOc1ccc(C(=O)Nc2ccc3c(c2)N(C(C)=O)CCC3)cc1	-4%	-1%	-1%	-7%	-9%
O=C(O)CCCNc1cc(N2CCN(C3CCCCC3)CC2)c2noc3c2c1C(=O)c1ccccc1-3	-22%	?	40µM*[fluorescent]	8.9µM*	?
CCn1c(SCC(=O)N/N=C(\C)c2ccncc2)nnc1-c1ccc(C)cc1	-3%	-2%	-3%	-9%	-9%
CC1CCN(S(=O)(=O)c2ccc3c(c2)oc(=O)n3CC(=O)N2CCCCC2)CC1	4%	-1%	-2%	-1%	-5%

Bioassay records: PubChem BioAssay, National Center for Advancing Translational Sciences (NCATS)
